Screens from PubChem.
Pf apPOL inh: Pf-apPOL DNA polymerase inhibition | 210,000 compounds, 0.25% hits | inhibition, % at 10 µM | Recombinant Pf-apPOL, molecular beacon fluorescence, 1.5 h
mHTT CaM bind: disrupts binding of mutant huntingtin to calmodulin. AlphaScreen His-mHTT/GST-CaM binding, luminescence. 190,000 compounds, 3.6% hits. inhibition, % at 15 µM. AID 1671202;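 further: 0% = both proteins with DMSO and 100% = one protein alone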
* hit, by the source's call. Most compounds without a hit are left out; they make up all but 3.6% or so of the library. No stated cut-off is given here; in the data, active means inhibition above about 50%; inactive means the rest.

For Cc1cc(-c2nc(-c3ccnn3S(=O)(=O)c3cccc(C(F)(F)F)c3)cs2)no1 the results were Pf apPOL inh 3.
`Cc1ccc(NC(=O)c2ccc(NCCN)c([N+](=O)[O-])c2)cc1Cl` gave Pf apPOL inh 0 and mHTT CaM bind 54*.
`COc1cccc(/C=C2\C(=O)NN(c3ccccc3)C2=O)c1` gave Pf apPOL inh 2 and mHTT CaM bind 6.
`COc1ccc(-c2ccc(CN3C(CC(C)C)C(=O)N(Cc4cn(Cc5ccco5)nn4)CCS3(=O)=O)cc2)cc1` (centres undefined) gave Pf apPOL inh -2 and mHTT CaM bind 32.
`Cc1ccc(NS(=O)(=O)c2ccc3[nH]cc(C(=O)NCCCOC(C)C)c(=O)c3c2)c(C)c1` gave Pf apPOL inh 0 and mHTT CaM bind 8.
CC1(O)CCN(Cc2cccc3[nH]ccc23)CC1N1CCCC1 (centres undefined) was read as Pf apPOL inh -3 and mHTT CaM bind 29.
COc1cc2c(cc1OC)C(COc1cccc(C(F)(F)F)c1)N(C(=O)C(C)C)CC2 (centres undefined) was read as Pf apPOL inh -1 and mHTT CaM bind 96*.
Screening CCC(=O)N1CCCC(c2ccnc(-c3ccc(F)cc3)n2)C1 (centres undefined) returned Pf apPOL inh -18 and mHTT CaM bind 76*.
For CC(C)CNC(=O)c1cncc(-c2ccc(F)cc2F)c1 the results were Pf apPOL inh 37 and mHTT CaM bind 1.
Screening Cc1cc2[nH]c(C(=O)Nc3ccc(F)cc3Cl)c(CN3CCOCC3)c2s1 returned Pf apPOL inh 9 and mHTT CaM bind 5.
`Cc1nn(C)c(C)c1CNC(=O)C1CCCN(c2nnc3ccc(C(F)(F)F)cn23)C1` (centres undefined) gave Pf apPOL inh 0 and mHTT CaM bind -1.
COC(=O)c1cnc2nc(C)ccc2c1Nc1ccc(Cl)cc1C was read as Pf apPOL inh 1 and mHTT CaM bind 85*.
For CCc1noc(-c2cccnc2N2CCCN(C(=O)Nc3cccc(C)c3C)CC2)n1 the results were Pf apPOL inh -5 and mHTT CaM bind 2.
`O=C1NN(c2cccc(C(F)(F)F)c2)C(=O)/C1=C/c1ccc([N+](=O)[O-])o1` gave Pf apPOL inh -1 and mHTT CaM bind 98*.
Screening Cc1cc(C)cc(NC(=O)N2CCOc3ccccc32)c1 returned Pf apPOL inh -4 and mHTT CaM bind -7.
Screening CC(=O)Nc1ccccc1NC(=O)c1ccccc1[N+](=O)[O-] returned Pf apPOL inh 1 and mHTT CaM bind 60*.
COc1ccccc1NC(=O)N1CCc2cn(C)c3cccc(c23)C1 was read as Pf apPOL inh -1 and mHTT CaM bind 51*.
Screening CN(Cc1ccccc1)C(=O)C1CCN(S(=O)(=O)c2ccc(F)cc2)CC1 returned Pf apPOL inh -20 and mHTT CaM bind 2.
Screening O=C(Cc1ccccc1)Nc1ccccc1NC(=O)Cc1ccccc1 returned Pf apPOL inh -7 and mHTT CaM bind 2.
For COc1ccc(CNC(=O)C2CCCN(c3nnc4ccc(Cl)cn34)C2)c(OC)c1 (centres undefined) the results were Pf apPOL inh -2 and mHTT CaM bind 10.
Screening CC(=O)N1CCCC1c1nc2cc(-c3ccc(F)cc3F)ccc2o1 (centres undefined) returned Pf apPOL inh -4 and mHTT CaM bind 42.
O=C(NCC1CCN(c2cc(-c3ccccn3)[nH]n2)CC1)c1ccc2c(c1)OCO2 was read as Pf apPOL inh 2 and mHTT CaM bind 37.
`COc1cc(-c2nc3ccccn3c2N=Cc2ccc(F)cc2)ccc1O` gave Pf apPOL inh -5 and mHTT CaM bind 79*.
Screening COc1ccccc1NC(=O)c1c(Cl)nc(Cl)c(Cl)c1Cl returned Pf apPOL inh -2 and mHTT CaM bind -5.
For CCN(C)c1ccc(/C=C2/C(=O)N(c3cccc(Br)c3)N=C2C)cc1 the results were Pf apPOL inh -1 and mHTT CaM bind 90*.
FC(F)(F)c1cccc(Cc2cccc(C(F)(F)F)c2)c1 was read as Pf apPOL inh 0.
Screening NC(=O)Cc1ccc(OCC(=O)Nc2ccc(OC(F)(F)Cl)cc2)cc1 returned Pf apPOL inh -2 and mHTT CaM bind -4.
`CC(C)C[C@@H](CO)N1CCN(CCc2ccccc2)CCC1=O` gave Pf apPOL inh -1 and mHTT CaM bind 8.
`OCCn1c(-c2ccc(F)cc2)csc1=Nc1cccc(Cl)c1` gave Pf apPOL inh -2 and mHTT CaM bind 98*.
O=C(Nc1ccc(Cl)c(Cl)c1)c1cnn2c1NC(c1ccco1)CC2C(F)(F)F (centres undefined) was read as Pf apPOL inh 1 and mHTT CaM bind 12.
`O=C(Nc1ccc(-c2nc3ccccc3s2)c(O)c1)c1ccccc1` gave Pf apPOL inh 97* and mHTT CaM bind -13.
